Test results: PubChem BioAssay (Tox21)
Inconclusive results are not listed. Activity calls are given as the source filed them. Unless noted, the call rests on the fitted dose curve; in most records, active means well fitted curve in the direction sought with a large enough effect in the repeat runs; inconclusive means weak or mixed curves; inactive means no such curve, though single readings can be large; an effect the other way counts as inactive or inconclusive.

What was measured:
[1] = qHTS assay to identify small molecule antagonists of the peroxisome proliferator-activated receptor delta (PPARd) signaling pathway - cell viability counter screen (AID 743213); further: nearly all actives have a fitted effect of over 50% in size
Method in brief: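 Luminescence from CellTiter-Glo, added after the bla read and incubated 30 min at room temperature, gives viability of HEK293H PPARd-bla cells exposed to compounds for 17 h at 37 C with 300 nM L165041.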

[2] = qHTS assay to identify small molecule agonists of the farnesoid-X-receptor (FXR) signaling pathway - cell viability counter screen (AID 743218); further: nearly all actives have a fitted effect of over 45% in size; further: potency means the concentration at half of the fitted maximal effect
Method in brief: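 Same-well cytotoxicity check on FXR-UAS-bla HEK 293T cells: 5 h attachment, 16 h compound at 37 C, CellTiter-Glo luminescence read at room temperature after 30 min.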

[3] = qHTS assay to identify small molecule antagonists of the farnesoid-X-receptor (FXR) signaling pathway - cell viability counter screen (AID 743221; active means well fitted cell-killing curve with a large enough effect in the repeat runs, not every such curve was filed as active; further: nearly all actives have a fitted effect of over 50% in size)
Method in brief: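 CellTiter-Glo, 30 min RT, luminescence; same wells as the LiveBLAzer FRET read. Cells: FXR-UAS-bla HEK 293T. Treatment: compound with chenodeoxycholic acid 50 uM final, 16 h at 37 C.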

[4] = molecular target: Vitamin D3 receptor (Homo sapiens) (UniProt P11473); experiment: qHTS assay to identify small molecule agonists of the vitamin D receptor (VDR) signaling pathway (AID 743222; calls by dose curve)
Sequence of Vitamin D3 receptor (Homo sapiens) (P11473 whole entry, looked up): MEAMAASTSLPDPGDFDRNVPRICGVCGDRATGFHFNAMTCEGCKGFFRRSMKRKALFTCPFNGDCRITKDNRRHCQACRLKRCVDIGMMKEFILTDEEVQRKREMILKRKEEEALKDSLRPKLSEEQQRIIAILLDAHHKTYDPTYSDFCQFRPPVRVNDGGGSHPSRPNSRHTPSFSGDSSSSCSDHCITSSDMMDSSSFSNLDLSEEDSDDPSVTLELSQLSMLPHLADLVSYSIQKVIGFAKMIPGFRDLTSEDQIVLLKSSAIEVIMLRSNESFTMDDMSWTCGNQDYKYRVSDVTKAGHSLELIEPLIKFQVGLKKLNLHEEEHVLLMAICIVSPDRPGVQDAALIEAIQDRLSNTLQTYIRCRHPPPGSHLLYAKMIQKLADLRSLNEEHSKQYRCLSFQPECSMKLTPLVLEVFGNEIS
Method in brief: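 Using LiveBLAzer B/G FRET detection, agonism was scored in VDR-bla cells exposed overnight (16 h, 37C) to DMSO-dissolved compounds; substrate incubation was 2 h at room temperature.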

[5] = qHTS assay to identify small molecule agonists of the vitamin D receptor (VDR) signaling pathway - cell viability counter screen (AID 743224); further: series mostly up to about 63 µM; nearly all actives have a fitted effect of over 50% in size
Method in brief: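 Counter screen for cytotoxicity: VDR-bla cells at 2,000 cells/well, 16 h compound exposure, then CellTiter-Glo luminescence after the beta-lactamase measurement.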

[6] = molecular target: Vitamin D3 receptor (Homo sapiens) (UniProt P11473); experiment: qHTS assay to identify small molecule antagonists of the vitamin D receptor (VDR) signaling pathway (AID 743223; active means well fitted inhibition curve with a large enough effect in the signal ratio in the repeat runs, not every such curve was filed as active; the % refers to the signal ratio)
Method in brief: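 After VDR-bla cells are plated and left 4 h at 37C, DMSO-dissolved compounds and 3 nM (final) calcitriol agonist are added. Incubation continues 16 h at 37C; FRET beta-lactamase substrate then develops 2 h at room temperature.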

[7] = molecular target: Peroxisome proliferator-activated receptor delta (Homo sapiens) (UniProt Q03181); experiment: qHTS assay to identify small molecule antagonists of the peroxisome proliferator-activated receptor delta (PPARd) signaling pathway (AID 743215; active means well fitted inhibition curve with a large enough effect in the signal ratio in the repeat runs, not every such curve was filed as active; the % refers to the signal ratio;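 further: cells stimulated with agonist L165041 at 300 nM final during compound exposure; series mostly up to about 62 µM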)
Sequence of Peroxisome proliferator-activated receptor delta (Homo sapiens) (Q03181 whole entry, looked up): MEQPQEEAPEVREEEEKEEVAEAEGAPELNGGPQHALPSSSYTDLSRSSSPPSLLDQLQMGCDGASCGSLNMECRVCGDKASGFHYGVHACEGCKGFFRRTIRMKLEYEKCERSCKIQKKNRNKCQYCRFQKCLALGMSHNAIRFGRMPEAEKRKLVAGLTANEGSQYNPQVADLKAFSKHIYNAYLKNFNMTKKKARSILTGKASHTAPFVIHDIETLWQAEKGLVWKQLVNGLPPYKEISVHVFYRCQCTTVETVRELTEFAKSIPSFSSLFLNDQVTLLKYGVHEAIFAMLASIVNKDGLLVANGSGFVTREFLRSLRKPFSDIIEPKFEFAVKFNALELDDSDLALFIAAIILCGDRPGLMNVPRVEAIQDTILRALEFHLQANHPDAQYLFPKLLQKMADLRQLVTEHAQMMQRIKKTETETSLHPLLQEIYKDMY
Method in brief: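 Screen format: qHTS, antagonist mode. HEK293H PPARd-bla cells received compound and 300 nM L165041 (final), 17 h, 37 C. Beta-lactamase detected via FRET substrate fluorescence, 2 h, room temperature.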

[8] = molecular target: Bile acid receptor (Homo sapiens) (UniProt Q96RI1); experiment: qHTS assay to identify small molecule antagonists of the farnesoid-X-receptor (FXR) signaling pathway (AID 743217; active means well fitted inhibition curve with a large enough effect in the signal ratio in the repeat runs, not every such curve was filed as active; the % refers to the signal ratio)
Sequence of Bile acid receptor (Homo sapiens) (Q96RI1 whole entry, looked up): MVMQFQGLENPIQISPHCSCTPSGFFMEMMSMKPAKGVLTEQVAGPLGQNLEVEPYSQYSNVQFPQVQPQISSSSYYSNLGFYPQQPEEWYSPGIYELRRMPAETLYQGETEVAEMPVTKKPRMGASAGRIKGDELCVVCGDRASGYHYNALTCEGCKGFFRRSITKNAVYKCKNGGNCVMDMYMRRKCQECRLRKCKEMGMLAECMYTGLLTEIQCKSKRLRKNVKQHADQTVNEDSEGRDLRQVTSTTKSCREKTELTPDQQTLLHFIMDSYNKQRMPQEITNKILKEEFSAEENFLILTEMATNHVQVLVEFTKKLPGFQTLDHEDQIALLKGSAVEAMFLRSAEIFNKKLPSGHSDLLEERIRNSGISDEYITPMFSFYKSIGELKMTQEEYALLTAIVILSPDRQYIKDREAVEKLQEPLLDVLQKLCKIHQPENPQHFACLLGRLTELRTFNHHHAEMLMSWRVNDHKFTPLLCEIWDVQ
Method in brief: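 Quantitative HTS, beta-lactamase reporter format: FXR-UAS-bla HEK 293T cells co-treated 16 h at 37 °C with compounds and 50 uM final chenodeoxycholic acid, then read by B/G FRET fluorescence.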

[9] = molecular target: Bile acid receptor (Homo sapiens) (UniProt Q96RI1); experiment: qHTS assay to identify small molecule agonists of the farnesoid-X-receptor (FXR) signaling pathway (AID 743220; active means well fitted activation curve with a large enough effect in the signal ratio in the repeat runs, not every such curve was filed as active; the % refers to the signal ratio)
Method in brief: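 FXR-UAS-bla HEK 293T cells carrying a UAS-driven beta-lactamase reporter were plated for 5 h at 37C/5% CO2, then exposed to DMSO-dissolved Tox21 10K compounds for 16 h at 37C. A LiveBLAzer B/G FRET substrate was loaded for 2 h at room temperature before fluorescence reading.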
On the % scale 0 is the no-effect control and ±100 the full control effect.

CC12CC3CC(C)(C1)CC(N)(C3)C2
inactive: Potency [1] | Potency [2] | Potency [3] | outcome [4] | Potency [5]

CN1C(CSCC(F)(F)F)Nc2cc(Cl)c(S(N)(=O)=O)cc2S1(=O)=O (centres undefined)
inactive: Potency [1] | Potency [2] | Potency [3] | outcome [4] | outcome [6] | Potency [5]

CC1=CC[C@@H]2C[C@H]1C2(C)C
inactive: viability change, negative = cytotoxic [1] -2.53% [at 13.7 µM] | viability change, negative = cytotoxic [2] 17.4% [at 13.2 µM] | activation [4] -15.3% [at 13.4 µM] | activity change, negative = cytotoxicity [5] 3.15% [at 13.2 µM]

CCCCCCCCCCCCCCN(C)C
inactive: Potency [1] | Potency [3] | outcome [4]

CNc1c2c(nn1C)CCCC2
inactive: Potency [1] | Potency [2] | Potency [3] | Potency [5]

CCCCCCOC(=O)CCCCC
inactive: Potency [1] | Potency [2] | Potency [3] | outcome [4] | Potency [5]

O=C1c2ccccc2C(=O)c2c(O)ccc(O)c21
inactive: Potency [1] | Potency [2] | Potency [3] | outcome [6]

CCN(CC)CCOc1ccccc1C(=O)CCc1ccccc1
active: Potency [2] 11.9 µM
inactive: Potency [7] | outcome [8] | Potency [9] | outcome [4] | Potency [5]

O=[N+]([O-])C1(Br)COCOC1
inactive: Potency [2] | Potency [9] | outcome [4]

C[C@@H]1[C@H](O)[C@@H](C)/C=C/C=C\C=C\C=C\C=C\C=C\C=C\[C@H](O[C@@H]2O[C@H](C)[C@@H](O)[C@H](N)[C@@H]2O)C[C@@H]2O[C@](O)(C[C@@H](O)C[C@@H](O)[C@H](O)CC[C@@H](O)C[C@@H](O)CC(=O)O[C@H]1C)C[C@H](O)[C@H]2C(=O)O (stereo in doubt)
inactive: Potency [2] | Potency [3]

CCCCCCCCCCCSCC(=O)O
inactive: Potency [3]

CCCCCCCC/C=C/C(=O)O
inactive: Potency [1] | Potency [2] | Potency [3] | outcome [4] | outcome [6] | Potency [5]

CCN(Cc1cccc(S(=O)(=O)O)c1)c1ccc(C(=C2C=CC(=[N+](CC)Cc3cccc(S(=O)(=O)O)c3)C=C2)c2ccc(O)cc2S(=O)(=O)[O-])cc1
inactive: Potency [7] | outcome [8] | Potency [9] | outcome [4] | outcome [6]

Nc1c(Cl)cc(Cl)cc1[N+](=O)[O-]
inactive: Potency [1] | Potency [2] | Potency [3] | outcome [4] | Potency [5]

CC1=CC[C@@]23C[C@@H]1C(C)(C)[C@@H]2CC[C@H]3C
inactive: Potency [1] | Potency [2] | Potency [3] | Potency [5]

COC(OC)OC
inactive: Potency [1] | Potency [3] | outcome [4] | outcome [6]

CC(=O)OCC(C)C
inactive: Potency [1] | Potency [2] | Potency [3] | outcome [4] | outcome [6] | Potency [5]

O=S(=O)(O)CO
inactive: Potency [1] | Potency [2] | outcome [4] | Potency [5]

CCOC(=O)c1c(N)sc2c1CCN(Cc1ccccc1)C2
inactive: Potency [1] | Potency [2] | outcome [6] | Potency [5]

O=NN(CCCl)C(=O)NCCCl
inactive: Potency [7] | Potency [3]

CC(C(=O)O)c1ccc(C(=O)c2cccs2)cc1 (centres undefined)
inactive: Potency [1] | Potency [2] | Potency [3] | outcome [4] | outcome [6]

CC(C)(C)CCCCCCOC(=O)c1ccccc1C(=O)OCCCCCCC(C)(C)C
inactive: Potency [7] | outcome [8] | Potency [2] | Potency [9] | Potency [3] | outcome [4]

CCOC(=O)N1CCC(Nc2ccc(Cl)cc2N)CC1
inactive: Potency [1] | Potency [2] | Potency [3] | outcome [6]

CC(C)N=C=NC(C)C
inactive: Potency [1] | Potency [3] | outcome [6] | Potency [5]

CCOc1ncc(F)c(=O)[nH]1
inactive: Potency [1] | Potency [3] | outcome [4] | outcome [6] | Potency [5]

c1ccc(CNc2ncnc3c2ncn3C2CCCCO2)cc1 (centres undefined)
inactive: Potency [7] | outcome [8] | Potency [9] | Potency [3] | outcome [4] | Potency [5]

O=C(NC(Cc1cc(=O)[nH]c2ccccc12)C(=O)O)c1ccc(Cl)cc1 (centres undefined)
inactive: Potency [1] | Potency [2] | Potency [3] | outcome [4] | Potency [5]

SCCc1cnccn1
inactive: Potency [1] | Potency [2] | Potency [3] | Potency [5]

CCCCCCCCCCCC(=O)OCC(O)CO (centres undefined)
inactive: Potency [2] | Potency [3] | outcome [6]

CC[C@H]1OC(=O)[C@H](C)[C@@H](O[C@H]2C[C@@](C)(OC)[C@@H](O)[C@H](C)O2)[C@H](C)[C@@H](O[C@@H]2O[C@H](C)C[C@H](N(C)C)[C@H]2O)[C@](C)(O)C[C@@H](C)C(=O)[C@H](C)[C@@H](O)[C@]1(C)O
inactive: Potency [1] | Potency [2] | Potency [3] | outcome [4] | outcome [6] | Potency [5]

CC(C)C1CCC(C(=O)N[C@H](Cc2ccccc2)C(=O)O)CC1 (some centres undefined)
inactive: Potency [2] | outcome [6]

Nc1cccc2c(N)cccc12
inactive: outcome [8] | Potency [5]

CC(C)CC(O)CC(C)C
inactive: Potency [1] | Potency [3] | outcome [4] | outcome [6]

O=C(/C=C/c1ccc([N+](=O)[O-])cc1)c1ccccc1
inactive: Potency [7] | Potency [2] | Potency [3] | outcome [4] | Potency [5]
